Measured values: PubChem BioAssay AID588675 (Johns Hopkins Ion Channel Center, 2011)
About 1,900 (0.61%) of roughly 310,000 compounds were called active.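 Rule for the calls: active = plate-corrected calcium response at least 3 library SD above typical, normal starting fluorescence, not activating the receptor alone; inactive = the rest.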 The entries come from a sample that favours actives as a whole.

What follows are compounds tested against Mas-related G-protein coupled receptor member X1 (Homo sapiens) (UniProt Q96LB2) (assay: positive allosteric modulators of MrgX1, primary screen, HEK293 cells, Fluo-4 calcium flux (AID 588675;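 note: compound read alongside a low EC10 to EC30 dose of BAM8-22 agonist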;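 for B-score: peak minus trough fluorescence over baseline measured at the second addition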)). Details: MrgX1-HEK293, Fluo-4 calcium flux, FDSS, at 10 µM; hits give high values.
Chain of Mas-related G-protein coupled receptor member X1 (Homo sapiens) (Q96LB2 whole entry, looked up): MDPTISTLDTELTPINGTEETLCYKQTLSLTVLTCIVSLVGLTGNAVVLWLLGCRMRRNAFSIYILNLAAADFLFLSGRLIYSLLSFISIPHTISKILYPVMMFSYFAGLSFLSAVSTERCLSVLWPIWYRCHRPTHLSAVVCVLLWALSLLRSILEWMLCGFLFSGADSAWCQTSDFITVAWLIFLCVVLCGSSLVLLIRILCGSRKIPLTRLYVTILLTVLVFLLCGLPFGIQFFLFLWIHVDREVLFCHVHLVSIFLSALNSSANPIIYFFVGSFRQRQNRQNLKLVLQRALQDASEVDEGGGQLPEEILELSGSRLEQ

| SMILES | B-score |
| --- | --- |
| CC1(C)CC2CC(C)(CN2c2ncnc3ccc(Br)cc23)C1 (stereo not given) | 13 (active) |
| COC(=O)c1ccc(CN2CCN(CCCc3ccccc3)C(CCO)C2)cc1 (stereo not given) | inactive |
| COc1cccc(-c2nnc(NC(=O)c3ccc(S(=O)(=O)N(CC(C)C)CC(C)C)cc3)o2)c1 | inactive |
| COc1cc(Nc2nc3ccc(Cl)cc3n3cnnc23)cc(OC)c1OC | inactive |
| CCC(=O)Nc1nc(C)c(C(=O)Nc2cccc(Cl)c2)s1 | inactive |
| CC(=O)N1c2ccc(S(=O)(=O)N3CCCC(C(=O)Nc4cccc(F)c4)C3)cc2CC1C (stereo not given) | inactive |
| Cn1c(=O)n(C)c2cc(S(=O)(=O)N3CCCc4ccccc43)ccc21 | inactive |
| COC(=O)c1c(NC(=O)COC(=O)[C@@H](NS(=O)(=O)c2ccccc2)C(C)C)sc2c1CCC2 | inactive |
| CCN(c1cccc(C)c1)S(=O)(=O)c1ccc(-c2coc(C)n2)cc1 | 8.56 (active) |
| O=C(NC1CC1)C1CCCN(C(=O)NC2CCCCC2)C1 (stereo not given) | inactive |
| Cc1cc2ncn(CCCCOc3ccccc3)c2cc1C | 10.8 (active) |
| O=C(NC(=S)NC1CCCCC1)c1ccc(Cl)cc1 | inactive |
| CCOC(=O)c1cccc(NC(=O)C2CCN(c3ncnc4c3nc3n4CCCCC3)CC2)c1 | inactive |
| Cc1ccc(C2C3=C(Nc4[nH]n(-c5ccccc5)c(=O)c42)c2ccccc2C3=O)cc1 (stereo not given) | inactive |
| Cc1oc(-c2ccccc2F)nc1CS(=O)CC(=O)NCCN1CCCCC1C (stereo not given) | inactive |
| O=C(/C=C/c1ccc(F)cc1)NC(=S)NNC(=O)c1cccnc1 | inactive |
| CN(c1ccccc1)S(=O)(=O)c1ccc(NC(=O)COc2ccccc2)cc1 | inactive |
| Cc1nc2sccn2c(=O)c1S(=O)(=O)NCCc1ccccc1 | inactive |
| COc1ccccc1CNC(=O)C1CCN(S(=O)(=O)c2ccc3c(c2)OCCO3)CC1 | inactive |
| CCOC(=O)C1=C(C)N=C2c3ccccc3C(=O)C2C1c1ccc(Br)cc1 (stereo not given) | inactive |

| SMILES | B-score |
| --- | --- |
| CC1(C(=O)N/N=C/c2cc3c(cc2Br)OCO3)CC1(Br)Br (stereo not given) | 8.54 (active) |
| CC1(C)CC(=O)CC2(C1)NCC(c1ccccc1Cl)c1c2[nH]c2ccccc12 (stereo not given) | 13.7 (active) |
| Nc1nc(C23CC4CC(CC(C4)C2)C3)cs1 | 15.8 (active) |
| COCCCNC(=O)CN1CCN(Cc2ccccc2Cl)C1=O | inactive |
| CC(=O)NS(=O)(=O)c1ccc(N/C(N)=N/c2nc(C)cc(C)n2)cc1 | inactive |
| Cc1occc1C(=O)Nc1nnc(C2CCCCC2)s1 | inactive |
| O=C1c2ccccc2C(=O)C1c1ccccc1F | inactive |
| CSc1cccc(NC(=O)C2CCCN2S(=O)(=O)c2ccc3c(c2)CCC(=O)N3)c1 (stereo not given) | inactive |
| CC(C)OC(=O)c1ccc(COc2ccc3ccc(=O)oc3c2)o1 | inactive |
| CC(=O)c1ccc(NC(=O)c2ccc(-n3cncn3)c([N+](=O)[O-])c2)cc1 | inactive |
| O=C(Cc1ccc(S(=O)(=O)N2CCCC2)s1)NC1CCCCCC1 | inactive |
| CNC(=O)c1sc(Nc2ccc(OCc3ccccc3)cc2)nc1C | inactive |
| COc1cc(OC)c(-n2c(C)cc(C=O)c2C)cc1Cl | 9.68 (active) |
| CC1=C(C(N)=O)C(c2ccc(Br)cc2)n2ncnc2N1 (stereo not given) | inactive |
| O=C(C[n+]1cc(Br)cc2ccccc21)c1ccc(F)cc1 | 9.24 (active) |
| Cc1cccc(C)c1NC(=S)N(Cc1cccnc1)Cc1ccccc1Cl | 10.5 (active) |
| Cc1ccc(S(=O)(=O)N2CCOCC2)cc1C(=O)Nc1ccccc1N1CCCC1 | inactive |
| O=C(NCc1ccccc1)C1=C[C@@H](C2CCCCC2)C[C@@H](OCc2ccc(CO)cc2)O1 | inactive |
| COc1ccc(C2CC(=O)n3c(nc4ccccc43)S2)cc1OC (stereo not given) | inactive |
| Cc1ccc(-c2nn(C(C)(C)C)c3ncnc(N)c23)cc1 | inactive |

| SMILES | B-score |
| --- | --- |
| COc1ccc(S(=O)(=O)N2CCC(C(=O)N3CCc4ccccc4C3)CC2)cc1OC | inactive |
| CCOc1cc(/C=C(\C#N)c2nc(-c3cccs3)c(NC(C)=O)s2)ccc1O | inactive |
| Cn1c(-c2sc3cc(C(F)(F)F)cnc3c2-c2ccccc2)n[nH]c1=S | 9.48 (active) |
| CN(CC(=O)Nc1cccc(F)c1)C(=O)C1CC(=O)N(CCc2ccccc2)C1 (stereo not given) | inactive |
| CC(C)(Oc1ccc(C2CC2(Cl)Cl)cc1)C(=O)O (stereo not given) | inactive |
| COc1ccc(CCNC(=O)C(=O)NCc2ccccc2C)cc1OC | inactive |
| CC(C)c1ccc(Nc2nnc(SCC(=O)c3nnc(-c4ccccc4)o3)s2)cc1 | inactive |
| CCOCc1nnc(NC(=O)CSc2ccc(C)cc2)s1 | inactive |
| COc1ccc(OC)c2sc(NC(=O)C3COc4ccccc4O3)nc12 (stereo not given) | inactive |
| O=C(Oc1ccc(F)cc1)N1CCOCC1 | inactive |
| CCCCOP(=O)(c1ccc(N(C)C)cc1)C(O)c1cc(OC)ccc1OC (stereo not given) | inactive |
| CC(=O)N1N=C(c2ccccc2)OC1c1cccnc1 (stereo not given) | inactive |
| Cc1cccc(NC(=O)C(C)N2C(=O)C3C4CC(C(Br)C4Br)C3C2=O)c1 (stereo not given) | 9.03 (active) |
| CCc1ccc(NC(=O)COC(=O)c2cccs2)cc1 | inactive |
| Clc1ccc(Cn2ncc3c(NCc4cccnc4)ncnc32)cc1 | inactive |
| O=C(C[C@H]1C(=O)N(c2ccc(F)c(F)c2)C[C@@H]1Cc1ccccc1)Nc1ccccc1 | inactive |
| Cc1c(CCC(=O)O)c(=O)oc2cc3occ(-c4ccccc4)c3cc12 | 7.5 (active) |
| CCCCn1c(N)c(N(CCC(C)C)C(=O)CC2OC(=O)c3ccccc32)c(=O)[nH]c1=O (stereo not given) | inactive |
| O=C(N/N=C/c1cc2c(cc1Br)OCO2)C1COc2ccccc2O1 (stereo not given) | inactive |
| COc1ccc(-c2nc(N)ncc2-c2ccc(Cl)cc2)c(O)c1 | inactive |
